Dicer processing = inhibitors of human Dicer processing of pre-microRNA; cat-ELCCA pre-miR-21 Dicer processing, chemiluminescence; hits give high values; Q9UPY3; 47,000 compounds, 6% hits; z-score at 25 µM; AID 1347074; in the data active means z-score above about 3, passing the limit was not always enough;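 further: higher signal means more uncleaved substrate so more Dicer inhibition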
Each line names hits and unclear results; the compound was inactive in the other large screens. The entries come from a sample that favours hits as a whole.

O=c1[nH]c(O)c(/C=C2\C=CC=N2)c(=O)[nH]1	none
NC(N)=N/N=C/c1ccc(/C=N/N=C(N)N)cc1	none
Cc1cccc(C)c1NC1=NC(C)(C)CS1	none
CCCCCCn1c(N)c(C(=O)OCC)c2nc3ccccc3nc21	none
O=C1CC(c2cccnc2)Nc2ccc3ccccc3c21 (stereo unspecified)	Dicer processing 3.5
C=CCOc1ccc(C2SCC(=O)Nc3c2c(=O)[nH]n3C(C)CC)cc1 (stereo unspecified)	none
CN(C)C(=O)Oc1nnc(SCc2ccc(Cl)cc2Cl)n1-c1cccc(Cl)c1	none
CCCCCC[C@H]1C(=O)O[C@H](C)C(NC(=O)c2cccc(NC=O)c2O)C(=O)O[C@@H](C)[C@@H]1OC(=O)CC(C)C (stereo partly specified)	none
CN1C2CCC1CC(=NOC(=O)C1CCCCC1)C2	none
CCOc1ccc(/C=C(\C)[N+](=O)[O-])cc1OC	none
Fc1ccccc1CCNCc1ccc2c(c1)OCO2	none
COc1ccc(/C=C/[N+](=O)[O-])c(OC)c1	none
COc1cccc(-n2c(/C=C/c3ccc([N+](=O)[O-])o3)nc3ccccc3c2=O)c1	none
O=C1/C(=C/c2ccc(-c3ccccc3)cc2)N2CCC1CC2	none
CCc1ccccc1-n1c(=S)[nH]c2ccc(C)cc2c1=O	none
CNC(=O)Oc1noc2ccc(Cl)cc12	none
O=C1CC2CCCC(C1)N2Cc1ccccc1	none
CCOc1ccc(NC2=NCCS2)cc1	none
NNC(=O)c1ccc(O)cc1	Dicer processing 3.7
CCc1ccc(CNCCc2c[nH]c3ccccc23)cc1	none
O=C1CN=C(c2ccccc2)c2oc3ccccc3c2N1	none
O=c1c2ccccc2nc(/C=C/c2ccc([N+](=O)[O-])o2)n1-c1ccc(O)cc1	none
O=C(COc1ccc(Cl)cc1)OCc1csc2c1C1CCN2CC1	none
Cc1cccc(CNCCc2c[nH]c3ccccc23)c1	none
Cc1cc(=O)oc2cc(OC(=O)N(C)C)c(Cl)cc12	Dicer processing 3.6
NCC(=O)c1ccc(Cl)cc1	none
CSc1ncccc1C1=N/C(=C\c2ccc(Cl)cc2)C(=O)O1	none
Cc1ccccc1-n1c(/C=C/c2ccc([N+](=O)[O-])o2)nc2ccccc2c1=O	Dicer processing 5.5
COc1ccc2oc3c(c2c1)NC(=O)CN=C3c1ccc(F)cc1	Dicer processing 3.3
Cc1nc(Cc2c(Cl)cccc2Cl)nc(OC(=O)N(C)C)c1Cl	none
CCCCCOc1ccc(C2SCC(=O)Nc3c2c(=O)[nH]n3C(C)C)cc1 (stereo unspecified)	none
CN1CC[C@@]2(C)c3cc(O)ccc3N(C)[C@H]12	none
COc1ccccc1C1CCN(c2ccc([N+](=O)[O-])c(C(F)(F)F)c2)CC1	none

Bioassay records: PubChem BioAssay, Center for Chemical Genomics, University of Michigan
